The record followed here is article PMC7862700, “An all-to-all approach to the identification of sequence-specific readers for epigenetic DNA modifications on cytosine”.

Assay in all cases: DAPPL (digital affinity profiling via proximity ligation, sequencing); 10 mM Tris-HCl pH 7.5, 50 mM NaCl, 1 mM DTT, 4% glycerol, room temperature, 30 min; GST-TFs on glutathione beads, 16-mer random dsDNA library, 0.1% formaldehyde crosslink after washing; high values mean tight binding
Holding throughout (conditions): protein: recombinant; tags: N-terminal GST; dsDNA, one strand shown

Assay [1] deals with T1, ERF (Homo sapiens, UniProt P50548 1-548).
T1 sequence: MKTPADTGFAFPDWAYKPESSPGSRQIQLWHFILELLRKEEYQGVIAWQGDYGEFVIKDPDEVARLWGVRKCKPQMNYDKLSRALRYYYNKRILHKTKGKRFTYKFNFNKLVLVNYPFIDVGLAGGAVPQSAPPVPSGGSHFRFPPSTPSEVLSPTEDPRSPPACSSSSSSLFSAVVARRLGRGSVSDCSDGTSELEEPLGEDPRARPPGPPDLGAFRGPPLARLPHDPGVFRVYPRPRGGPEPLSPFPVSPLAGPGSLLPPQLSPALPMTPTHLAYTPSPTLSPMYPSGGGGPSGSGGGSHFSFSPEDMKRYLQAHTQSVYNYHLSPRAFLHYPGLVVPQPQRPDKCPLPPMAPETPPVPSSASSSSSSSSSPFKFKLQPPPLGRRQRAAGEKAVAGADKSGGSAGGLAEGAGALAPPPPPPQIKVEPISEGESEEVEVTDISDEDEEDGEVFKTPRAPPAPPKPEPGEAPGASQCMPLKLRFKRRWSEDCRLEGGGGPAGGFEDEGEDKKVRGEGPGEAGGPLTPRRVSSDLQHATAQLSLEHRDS
The essentials: (§1)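 Human transcription factors carrying a GST fusion were produced in yeast, bound to glutathione beads, tagged with DNA barcodes and pooled together with a tag-only sample. Each pool was held with 200 nmole of a random double-stranded 16-mer DNA library in Tris/NaCl/DTT/glycerol buffer for 30 min at room temperature, then washed, crosslinked in 0.1% formaldehyde, proximity-ligated with BsaI/T4 ligase (1 h, 37 °C), PCR-amplified and sequenced on an Illumina NextSeq500. Binding signal is the read frequency of each hexamer for a given factor divided by its frequency in the tag-only sample.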

The target in assay [2] is T2, ETV3L (Homo sapiens, UniProt Q6ZN32 1-361).
T2 sequence: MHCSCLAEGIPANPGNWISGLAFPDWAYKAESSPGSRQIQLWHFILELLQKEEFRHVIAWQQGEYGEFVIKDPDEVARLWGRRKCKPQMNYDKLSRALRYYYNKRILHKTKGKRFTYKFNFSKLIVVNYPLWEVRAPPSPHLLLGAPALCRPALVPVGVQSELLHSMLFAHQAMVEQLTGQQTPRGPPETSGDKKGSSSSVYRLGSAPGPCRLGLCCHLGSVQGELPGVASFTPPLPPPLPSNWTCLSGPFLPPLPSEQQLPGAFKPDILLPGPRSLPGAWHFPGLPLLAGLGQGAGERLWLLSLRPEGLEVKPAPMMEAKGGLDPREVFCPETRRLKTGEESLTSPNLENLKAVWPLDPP
The gist of the method: as §1

In assay [3] the target is T3, ETS2 (Homo sapiens, UniProt P15036 1-469).
T3 sequence: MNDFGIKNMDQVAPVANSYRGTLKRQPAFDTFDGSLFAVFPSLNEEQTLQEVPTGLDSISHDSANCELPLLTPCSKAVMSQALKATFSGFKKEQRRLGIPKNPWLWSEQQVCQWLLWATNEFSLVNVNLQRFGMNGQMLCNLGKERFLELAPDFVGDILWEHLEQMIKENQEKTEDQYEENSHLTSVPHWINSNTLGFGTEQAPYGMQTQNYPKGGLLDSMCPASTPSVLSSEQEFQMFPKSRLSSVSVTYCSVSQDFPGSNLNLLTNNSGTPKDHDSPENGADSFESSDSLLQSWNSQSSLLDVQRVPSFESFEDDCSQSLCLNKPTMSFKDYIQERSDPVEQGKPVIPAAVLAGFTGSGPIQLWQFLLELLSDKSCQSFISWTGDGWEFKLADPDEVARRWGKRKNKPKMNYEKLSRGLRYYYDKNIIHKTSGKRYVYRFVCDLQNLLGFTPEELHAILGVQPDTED
The essentials:
as §1

The target in assay [4] is T4, SPDEF (Homo sapiens, UniProt O95238 1-335).
T4 sequence: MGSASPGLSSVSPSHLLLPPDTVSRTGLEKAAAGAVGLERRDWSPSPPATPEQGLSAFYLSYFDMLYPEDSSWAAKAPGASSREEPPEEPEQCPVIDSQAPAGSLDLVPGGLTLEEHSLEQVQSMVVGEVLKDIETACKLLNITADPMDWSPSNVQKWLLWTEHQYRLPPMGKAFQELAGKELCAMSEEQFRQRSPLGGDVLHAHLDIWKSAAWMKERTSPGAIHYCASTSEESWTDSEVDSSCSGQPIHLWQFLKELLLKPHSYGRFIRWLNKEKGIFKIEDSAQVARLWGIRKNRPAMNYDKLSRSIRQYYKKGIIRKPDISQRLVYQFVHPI
The gist of the method: as §1

In assay [5] the target is T5, ETV7 (Homo sapiens, UniProt Q9Y603 1-341).
T5 sequence: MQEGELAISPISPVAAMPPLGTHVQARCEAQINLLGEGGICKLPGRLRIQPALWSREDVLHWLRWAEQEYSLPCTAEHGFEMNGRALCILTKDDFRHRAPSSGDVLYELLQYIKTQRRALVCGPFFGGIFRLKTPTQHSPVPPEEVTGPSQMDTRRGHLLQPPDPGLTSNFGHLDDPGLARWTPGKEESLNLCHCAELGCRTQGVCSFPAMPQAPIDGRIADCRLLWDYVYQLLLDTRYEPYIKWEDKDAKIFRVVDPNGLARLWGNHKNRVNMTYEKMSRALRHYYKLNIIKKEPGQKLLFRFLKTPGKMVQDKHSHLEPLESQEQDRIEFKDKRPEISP
The gist of the method:
as §1

The target of assay [6] is T6, ELF5 (Homo sapiens, UniProt Q9UKW6-2 1-255).
T6 sequence: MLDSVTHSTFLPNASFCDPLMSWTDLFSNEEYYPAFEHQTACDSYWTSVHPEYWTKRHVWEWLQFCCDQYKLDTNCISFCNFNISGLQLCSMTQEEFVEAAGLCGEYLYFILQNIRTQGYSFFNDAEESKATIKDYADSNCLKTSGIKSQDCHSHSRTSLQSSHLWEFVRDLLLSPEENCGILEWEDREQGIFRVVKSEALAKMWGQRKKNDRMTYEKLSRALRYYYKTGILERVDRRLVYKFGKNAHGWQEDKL
The essentials:
as §1

Assay [7] concerns the target T7, ETV3 (Homo sapiens, UniProt P41162-2 1-143).
T7 sequence: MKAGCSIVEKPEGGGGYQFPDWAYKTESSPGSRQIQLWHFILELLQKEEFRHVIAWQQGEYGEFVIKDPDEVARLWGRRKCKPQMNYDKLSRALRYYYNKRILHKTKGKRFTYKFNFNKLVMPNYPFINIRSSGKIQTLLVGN
The essentials:
as §1

Assay [8] addresses ETV6 (Homo sapiens, UniProt P41212 1-452). The gist of the method: as §1

Chain of ETV6 (P41212 whole entry): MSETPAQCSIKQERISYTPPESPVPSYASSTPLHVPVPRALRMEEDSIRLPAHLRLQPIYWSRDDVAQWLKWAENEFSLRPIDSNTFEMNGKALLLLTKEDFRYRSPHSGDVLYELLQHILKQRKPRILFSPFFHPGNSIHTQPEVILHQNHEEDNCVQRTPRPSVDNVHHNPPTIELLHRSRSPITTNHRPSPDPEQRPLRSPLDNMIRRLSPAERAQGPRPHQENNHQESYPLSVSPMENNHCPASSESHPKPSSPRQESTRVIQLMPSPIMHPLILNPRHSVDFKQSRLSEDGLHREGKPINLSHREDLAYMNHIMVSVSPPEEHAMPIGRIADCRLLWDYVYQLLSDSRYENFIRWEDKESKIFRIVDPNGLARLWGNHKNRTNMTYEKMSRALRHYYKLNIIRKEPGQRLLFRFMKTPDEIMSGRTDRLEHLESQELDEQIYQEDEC

With ATTCGA, the binding signal in assay [1] is 1.29 fold enrichment (6-mer frequency, TF over GST control); in assay [2], 1.47 fold enrichment (6-mer frequency, TF over GST control); in assay [3], 1.31 fold enrichment (6-mer frequency, TF over GST control); in assay [4], 1.28 fold enrichment (6-mer frequency, TF over GST control); in assay [5] it was 1.28 fold enrichment (6-mer frequency, TF over GST control); in assay [6], 1.24 fold enrichment (6-mer frequency, TF over GST control). Further, the binding signal in assay [7] was 1.22 fold enrichment (6-mer frequency, TF over GST control); in assay [8] it was 1.23 fold enrichment (6-mer frequency, TF over GST control).

As to AAACCT, the binding signal is 1.18 fold enrichment (6-mer frequency, TF over GST control) in assay [1]; 1.07 fold enrichment (6-mer frequency, TF over GST control) in assay [2]; 1.13 fold enrichment (6-mer frequency, TF over GST control) in assay [3]; 1.05 fold enrichment (6-mer frequency, TF over GST control) in assay [4]; 1.16 fold enrichment (6-mer frequency, TF over GST control) in assay [5]; 1.13 fold enrichment (6-mer frequency, TF over GST control) in assay [6]. In addition, the binding signal in assay [7] was 1.1 fold enrichment (6-mer frequency, TF over GST control); in assay [8], 1.16 fold enrichment (6-mer frequency, TF over GST control).

GCTAAA: the binding signal is 1.19 fold enrichment (6-mer frequency, TF over GST control) in assay [1]; 1.15 fold enrichment (6-mer frequency, TF over GST control) in assay [2]; 1.13 fold enrichment (6-mer frequency, TF over GST control) in assay [3]; 1.08 fold enrichment (6-mer frequency, TF over GST control) in assay [4]; 1.08 fold enrichment (6-mer frequency, TF over GST control) in assay [5]; 1.04 fold enrichment (6-mer frequency, TF over GST control) in assay [6]. Further, the binding signal is 1.13 fold enrichment (6-mer frequency, TF over GST control) in assay [7] and 1.08 fold enrichment (6-mer frequency, TF over GST control) in assay [8].

For AACTGG, the binding signal was 1.18 fold enrichment (6-mer frequency, TF over GST control) in assay [1]; 1.23 fold enrichment (6-mer frequency, TF over GST control) in assay [2]; 1.3 fold enrichment (6-mer frequency, TF over GST control) in assay [3]; 1.23 fold enrichment (6-mer frequency, TF over GST control) in assay [4]; 1.23 fold enrichment (6-mer frequency, TF over GST control) in assay [5]; 1.26 fold enrichment (6-mer frequency, TF over GST control) in assay [6]. Further, the binding signal is 1.29 fold enrichment (6-mer frequency, TF over GST control) in assay [7] and 1.31 fold enrichment (6-mer frequency, TF over GST control) in assay [8].

As to TTATCG, the binding signal was 1.2 fold enrichment (6-mer frequency, TF over GST control) in assay [1]; 1.32 fold enrichment (6-mer frequency, TF over GST control) in assay [2]; 1.2 fold enrichment (6-mer frequency, TF over GST control) in assay [3]; 1.16 fold enrichment (6-mer frequency, TF over GST control) in assay [4]; 1.02 fold enrichment (6-mer frequency, TF over GST control) in assay [5]; 1.25 fold enrichment (6-mer frequency, TF over GST control) in assay [6]. Moreover, the binding signal in assay [7] is 1.22 fold enrichment (6-mer frequency, TF over GST control); in assay [8], 1.27 fold enrichment (6-mer frequency, TF over GST control).

As to AATCAA, the binding signal in assay [1] is 1.17 fold enrichment (6-mer frequency, TF over GST control); in assay [2], 1.24 fold enrichment (6-mer frequency, TF over GST control); in assay [3] it was 1.18 fold enrichment (6-mer frequency, TF over GST control); in assay [4], 1.11 fold enrichment (6-mer frequency, TF over GST control); in assay [5], 1.16 fold enrichment (6-mer frequency, TF over GST control); in assay [6], 1.16 fold enrichment (6-mer frequency, TF over GST control). Besides, the binding signal in assay [7] is 1.2 fold enrichment (6-mer frequency, TF over GST control); in assay [8], 1.2 fold enrichment (6-mer frequency, TF over GST control).

As for GTAAAT, the binding signal in assay [1] is 1.18 fold enrichment (6-mer frequency, TF over GST control); in assay [2] it was 1.23 fold enrichment (6-mer frequency, TF over GST control); in assay [3], 1.18 fold enrichment (6-mer frequency, TF over GST control); in assay [4], 1.13 fold enrichment (6-mer frequency, TF over GST control); in assay [5] it was 1.2 fold enrichment (6-mer frequency, TF over GST control); in assay [6] it was 1.12 fold enrichment (6-mer frequency, TF over GST control). For the same sequence, the binding signal in assay [7] was 1.13 fold enrichment (6-mer frequency, TF over GST control); in assay [8], 1.18 fold enrichment (6-mer frequency, TF over GST control).
